Each structure is given as a SMILES string. Out of some 410,000 compounds screened, about 7,200 (1.8%) were called active. Where a call stands in place of a potency, no number is given. About 7% were inconclusive and are not listed. Calls come from the whole dose curve; as a rule, active = well fitted activation curve with a large enough effect; inconclusive = small, poorly fitted or top-dose-only effect, or another doubt; inactive = no such curve, though single readings can be large or run the other way. The sample as a whole holds a higher share of actives than the screen did.
Potency is the fitted concentration of half-maximal effect.

A short description of this assay: qHTS of TDP-43 Inhibitors. Note: nearly all actives have a fitted effect of over 50% in size. The settings on record: TDP-43 expressing yeast growth rescue, BacTiter-Glo, 24 h; series mostly up to 46.1 µM. Put shortly:
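Yeast expressing TDP-43 (pregrown in raffinose, seeded at OD600=0.02 in galactose medium) exposed to compounds 24 hr at 30 deg C. Growth read by BacTiter-Glo luminescence; rescue of toxicity appears as increased signal.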
A general note: In qHTS, concentration-response curves come from the screen itself.
`N#C/C(=C\c1cccc(F)c1)c1nc(-c2cc3c(ccc4ccccc43)oc2=O)cs1`: the Potency result was “inactive”.
On the same count and under the same terms, the result for `CCC(=O)N1CCc2cc(Br)cc(S(=O)(=O)CCC(=O)NCCc3ccc(OC)c(OC)c3)c21` reads “inactive”; that for `CCN(C(=O)CSc1nnc(C)n2c1cc1occc12)c1ccccc1`, “inactive”; that for `COc1cc2c(cc1OC)C(c1cccc([N+](=O)[O-])c1)=NCC2`, “inactive”.
Same read-out and setting: the result for `Nc1ncc(S(=O)(=O)Nc2ccc(OC(F)(F)F)cc2)cn1` reads “inactive”; that for `Cc1oc(C(N)=O)cc1COc1ccc(C(N)=O)cc1`, “inactive”; that for `Oc1ccc(-n2nnnc2SCc2c(F)cccc2Cl)cc1`, 15.8 µM (active).
The same measure, in the same setting: the same measure for `COc1ccc(-c2cc(-c3ccc(F)cc3)nc3c2COc2ccccc2-3)cc1`: “inactive”.
Take `CCOc1ccccc1NC(=O)Cn1c(=O)n(Cc2ccccc2)c(=O)c2c(C)c(C(=O)N(C)C)sc21`: the Potency entry is “inactive”.
Consider `CCCCNc1c(-c2ccc(OC)c(Sc3ccc(OC)cc3)c2)nc2ccc(Cl)cn12`, for which the Potency was 17.8 µM (active).
With `CCOc1ccc(CNC(=O)c2ccc3c(c2)nnn3C2CCCC2)cc1`, the Potency entry was “inactive”.
For `COc1cc(NC(=O)CN2CCN(S(=O)(=O)c3ccc(Br)cc3)CC2)cc(OC)c1`, the Potency result is “inactive”.
Turning to `CCN(CC)S(=O)(=O)c1ccc2nc(CSc3nnnn3-c3ccc(O)cc3)[nH]c2c1`, the Potency result was “inactive”.
For the compound `O=C(c1ccccc1F)N1CCC(c2nc3c(nnn3Cc3cccc(F)c3)c(=O)[nH]2)CC1`, the Potency entry is “inactive”.
Regarding `Cc1ccc(-n2cnc3cc(C(=O)NCCC4=CCCCC4)ccc32)cc1Cl`, the Potency entry is “inactive”.
Still for that read-out and setting: the same measure for `Cc1ccc2nc(COc3cccc(NC(=O)c4cccc(Cl)c4)c3)cc(=O)n2c1`: “inactive”; for `Cc1cc(C(=O)CCl)c(C)n1CC1COc2ccccc2O1` (stereo unspecified): 20 µM (active); for `O=C(Cc1ccc([N+](=O)[O-])cc1)NCCS(=O)(=O)N1CCN(c2ccccc2)CC1`: “inactive”.
`Cc1cccc(NC(=O)Cn2nc(-c3ccc(Cl)cc3)c3ccccc3c2=O)c1`: the Potency result is “inactive”.
With `CCCN(CCC)CCCNC(=O)Cn1cc2c(n1)-c1c(oc(C(=O)N3CCCC3)c1C)CC2`, the Potency result is “inactive”.
For the compound `COc1ccc2c(c1)CCc1c(C(=O)Nc3cc(C)ccc3O)noc1-2`, the Potency result was “inactive”.
For `COc1ccc(OC)c(CCNC(=O)c2nn(C)c3c2CS(=O)(=O)c2ccccc2-3)c1`, the Potency result was “inactive”.
For `Cc1nn(-c2ccccc2)c2sc(C(=O)N(Cc3ccco3)C(C)C(=O)NC(C)(C)C)cc12` (stereo unspecified), the Potency entry is “inactive”.
Consider `Cc1ccccc1S(=O)(=O)NC(=O)C1(C)CCN1C(=O)C1(c2ccccc2)CCCC1` (stereo unspecified), for which the Potency was 35.5 µM (active).
As to `Cc1ccc(C2C=C(c3ccc(Cl)cc3)Nc3nc(NC(=O)CCC(=O)O)nn32)cc1` (stereo unspecified), the Potency result is “inactive”.
Consider `COc1cc(C(=O)NCCS(=O)(=O)N2CCN(c3ccccc3)CC2)cc(OC)c1OC`, for which the Potency entry was “inactive”.
On the same count and under the same terms, the result for `COc1ccc(OC)c(-c2csc(-c3c(N)c(C(=O)c4ccccc4)n4ccccc34)n2)c1` reads “inactive”; that for `CCc1nn(CC(=O)Nc2cc(C)cc(C)c2)c(=O)c2cc3sccc3n12`, “inactive”; that for `COc1ccc(N2CCN(C3=NS(=O)(=O)C(c4cccc(Br)c4)=C3C)CC2)cc1`, “inactive”.
Consider `CCS(=O)(=O)N1CCN(C(=O)c2cccs2)CC1`, for which the Potency result is “inactive”.
As to `Cc1ccc(-c2nnc(SCC(=O)N/N=C/c3cccs3)n2-c2ccc(C)cc2)cc1`, the Potency is 22.4 µM (active).
The same measure, in the same setting: the result for `Cc1ccc(C)c(N2CCN(c3ccc4cc(S(=O)(=O)N5CCC(C)CC5)ccc4n3)CC2)c1` reads “inactive”; that for `COc1ccc(-c2nn(CC(=O)NC3CCCC3)c3c2cnc2ccc(F)cc23)cc1`, “inactive”; that for `O=C(Nc1cc(-c2nc3ncccc3o2)ccc1Cl)c1ccco1`, “inactive”.
`O=C(Nc1cccc(-c2nc3ccccc3o2)c1)c1cccc(Br)c1`: the Potency result is “inactive”.
For the compound `CCOc1cc2[nH]c(=O)n(Cc3ccc(C(=O)NCCN(CC)CC)cc3)c(=O)c2cc1OCC`, the growth rescue (activation) is 25.5% [at 9.22 µM] (inactive).
On to `COc1ccc(-c2noc(CSc3nnc(-c4ccccc4)n3-c3ccc(F)cc3)n2)c(OC)c1`, for which the Potency result is “inactive”.
With `CCCN(CCC)c1ccc(C(O)c2nnc(-c3ccccc3)o2)cc1` (stereo unspecified), the Potency result is “inactive”.
Regarding `COc1ccc(C(=O)c2oc3ccccc3c2NC(=O)COc2cccc(C)c2)cc1`, the growth rescue (activation) was 9.29% [at 9.22 µM] (inactive).
Turning to `COc1ccc(Nc2cc(Sc3ccc(OC)cc3)ncn2)cc1`, the Potency is 22.4 µM (active).
Still for that read-out and setting: the result for `CCOCCCNC(=O)c1cc2c(=O)n3ccccc3nc2s1` reads “inactive”; that for `Cc1cccc(NC(=O)c2nc(S(=O)(=O)Cc3ccccc3)ncc2Cl)c1`, 7.08 µM (active).
For the compound `Cc1oc2cc([N+](=O)[O-])c(O)c([N+](=O)[O-])c2c1C(=O)c1ccc(Br)cc1`, the growth rescue (activation) was -43.2% [at 9.22 µM] (inactive).
Turning to `CCOc1ccc(NC(=O)c2c(NC(=O)Cc3ccccc3)sc3c2CCCCC3)cc1`, the Potency entry was “inactive”.
On to `CCCOc1ccc(C(=O)Nc2ccc3oc(-c4cccc(Cl)c4Cl)nc3c2)cc1`, for which the Potency result is “inactive”.
In the case of `COc1ccccc1OCCC(=O)OCC(=O)NC(=O)NC(C)(C)C`, the Potency result is “inactive”.
Same read-out and setting: the same measure for `COc1cn(CC(=O)Nc2cccc(C)c2C)c(CN2CCCCC2)cc1=O`: “inactive”; for `CCCn1c2ccccc2c2cnn(CC(=O)NCCCOC(C)C)c(=O)c21`: “inactive”.
As for `Cc1ccc(Cn2c(C)c(C(=O)NCc3ccccc3C(F)(F)F)sc2=O)cc1`, the Potency was 15.8 µM (active).
Same read-out and setting: the result for `Cc1cccc(CSc2nc3ccncc3n2Cc2ccc(C(=O)O)cc2)c1` reads “inactive”; that for `O=C(NC1CC(=O)N(c2ccc(F)cc2)C1)c1cccs1` (stereo unspecified), “inactive”.
Turning to `CCc1cc2c(N3CCN(c4nnc(CC)s4)CC3)ncnc2s1`, the Potency is 17.8 µM (active).
On to `COc1ccc(C2Sc3ccccc3NC3=C2C(=O)c2ccccc23)c(OC)c1OC` (stereo unspecified), for which the Potency entry is “inactive”.
For the compound `COc1ccc(N)c(C)c1`, the Potency entry was “inactive”.
`Cc1ccc(CSc2oc(-c3cccs3)nc2S(=O)(=O)c2ccc(C)cc2)cc1`: the Potency entry is “inactive”.
For `COc1cc(OC)c(OC)cc1/C=C/c1nc2cc3ccccc3cc2c(=O)n1-c1ccc(F)c(Cl)c1`, the Potency result is “inactive”.
In the case of `Cc1ccc(OCC(=O)Nc2ccc3oc(=O)ccc3c2)cc1C`, the Potency result was “inactive”.
In the case of `Cc1ccc(OCC(=O)Nc2ccc(Cl)c(-c3nc4ccccc4[nH]3)c2)cc1C`, the Potency was 22.4 µM (active).
The same measure, in the same setting: the result for `CC(C)(C)c1ccc(S(=O)(=O)N2CCN(C(=O)c3cc(-c4ccc(Br)cc4)n[nH]3)CC2)cc1` reads “inactive”; that for `Nc1nc(NCC2CCCO2)nc(Nc2ccccc2F)c1[N+](=O)[O-]` (stereo unspecified), “inactive”.
The same measure, in the same setting: the result for `O=C(CCOc1ccccc1)N(Cc1cccnc1)c1nc2ccc(Cl)cc2s1` reads “inactive”.
Regarding `Cc1ccc(C(=O)Oc2ccc(C(=S)N3CCOCC3)cc2)cc1`, the Potency result is “inactive”.
The same measure, in the same setting: the result for `Cc1nc(C)c(-c2csc(NCCc3ccccc3)n2)s1` reads 15.8 µM (active); that for `COCCNC(=O)c1ccc2c(c1)N=C(C)c1cc(C)ccc1S2`, “inactive”; that for `CCn1nccc1C(=O)Nc1ccc(S(=O)(=O)NC23CC4CC(CC(C4)C2)C3)cc1`, “inactive”.
Consider `Cc1c(NC(=O)c2cc(=O)c3ccccc3o2)c(=O)n(-c2ccccc2)n1C`, for which the Potency result was “inactive”.
Still for that read-out and setting: the same measure for `CCOC(=O)CN1C(C(=O)c2ccccc2)=C(OC(=O)C(C)(C)C)c2ccccc2S1(=O)=O`: “inactive”; for `O=C(c1ccccc1)c1ccc(OC(=O)N2CCCC2)cc1`: 11.2 µM (active); for `COc1ccccc1CNC(=O)C(=O)NCC(c1ccco1)S(=O)(=O)c1ccc(F)cc1` (stereo unspecified): “inactive”.
With `O=C(c1cccc(Cl)c1)N1CCN(CCc2ccncc2)CC1`, the Potency result was “inactive”.
Still for that read-out and setting: the same measure for `COc1ccc(C)cc1S(=O)(=O)Nc1cccc(Cl)c1Cl`: “inactive”; for `CC(C)CC1C(=O)N(Cc2cn(Cc3ccco3)nn2)CCS(=O)(=O)N1Cc1ccc(-c2ccc(Cl)c(Cl)c2)cc1` (stereo unspecified): “inactive”.
For the compound `S=c1[nH]nc(NCCc2ccccc2)s1`, the growth rescue (activation) is -8.25% [at 0.397 µM] (inactive).
Regarding `CC(C)(C)NC(=O)NC(=O)COC(=O)CCC1CCCCC1`, the Potency result was “inactive”.
Regarding `Cc1nc2ccn(Cc3cccs3)c(=O)c2cc1C(=O)NCc1ccc(Cl)cc1`, the Potency result is “inactive”.
Same read-out and setting: the result for `CCOC(=O)c1ccc(NC(=O)Cn2c(=O)n(-c3ccc(C)cc3)c(=O)c3c2cnn3C)cc1` reads “inactive”; that for `COc1ccc2oc(C(=O)NCC(Cc3ccccc3)N(C)C)c(C)c2c1` (stereo unspecified), “inactive”; that for `C/C(Cc1ccccc1)=N\NC(=O)CNC(=O)c1ccc2c(c1)OCCO2`, “inactive”.
`CCCn1c2ccccc2c2cnn(CC(=O)N(CC)c3cc(C)ccc3C)c(=O)c21`: the Potency entry was “inactive”.
The same measure, in the same setting: the result for `CCCCOc1ccc(NC(=O)CSCC(=O)OCC)cc1` reads 12.6 µM (active); that for `CC(=O)Oc1ccc(-c2nc3c(C)cccc3c(=O)o2)cc1`, 12.6 µM (active); that for `CCOc1ccc(CNC(=O)C2CCCN(S(=O)(=O)N(CC)c3ccc(OCC)cc3)C2)cc1` (stereo unspecified), “inactive”.
As for `CCc1cc(C(c2ccccc2OC)N2CCOCC2)c(NC(=O)c2ccccc2)s1` (stereo unspecified), the Potency was 20 µM (active).
As to `COc1ccccc1-c1n[nH]c2c1[C@H](C)CC[C@H]2C(C)C`, the Potency was 25.1 µM (active).
For `CCOC(=O)c1ccc(NC(=O)c2c(NCc3cccs3)sc3c2CCCC3)cc1`, the Potency entry was “inactive”.
For the compound `CSc1cccc(NC(=S)N(Cc2ccccc2)Cc2ccccn2)c1`, the Potency is 20 µM (active).
For the compound `CO/N=C(\N)c1ccc([N+](=O)[O-])cc1`, the Potency result is “inactive”.
Same read-out and setting: the same measure for `COc1ccc(S(=O)(=O)Nc2cc3c(C(=O)OC(C)C)c(C)oc3c3ccccc23)cc1`: “inactive”; for `CCCc1ccc(OCC(=O)NNC(=S)NC(=O)c2ccco2)cc1`: 3.98 µM (active); for `COc1ccc(N2CCN(S(=O)(=O)CCNC(=O)C(c3ccccc3)c3ccccc3)CC2)cc1`: “inactive”.
For the compound `CCN(CCn1cccn1)Cc1cn[nH]c1-c1ccc(OC)cc1F`, the Potency result was “inactive”.
Consider `Clc1ccc(C2=CSC3=Nc4cccc5cccc(c45)N23)cc1`, for which the Potency is 17.8 µM (active).
In the case of `CCn1c(CSCc2c(Cl)cccc2Cl)n[nH]c1=S`, the Potency was 11.2 µM (active).
On the same count and under the same terms, the same measure for `COc1ccc(NC(=O)c2ccco2)cc1NC(=O)COc1ccc(C)c(C)c1`: “inactive”.
Same read-out and setting: the same measure for `CCc1nccn1S(=O)(=O)c1cc(Br)ccc1Br`: “inactive”.
Same read-out and setting: the same measure for `O=C(Nc1cccc2ccccc12)NC1CC1`: “inactive”.
For the compound `CCOc1ccc(N2CC(C)Cn3c2nc2c3c(=O)n(Cc3c(F)cccc3Cl)c(=O)n2C)cc1` (stereo unspecified), the Potency result is “inactive”.
On to `COc1cccc(NC(=O)Cn2c(=O)cc(C)c3c(C)nn(-c4cccc(F)c4)c32)c1`, for which the Potency result was “inactive”.
The same measure, in the same setting: the result for `O=C(CSc1nnnn1-c1ccc(O)cc1)c1ccc(F)cc1` reads “inactive”; that for `COc1cccc(C(=O)NC(=O)Nc2ccc(-c3cc(C(F)(F)F)nn3-c3ccccc3)cc2)c1`, “inactive”.
Still for that read-out and setting: the result for `O=C(Nc1ccc(S(=O)(=O)Nc2ncccn2)cc1)C12CC3CC(CC(C3)C1)C2` reads “inactive”.

For the origin of these results see PubChem BioAssay AID652104 (National Center for Advancing Translational Sciences (NCATS), 2013).
